This is a sample that favours compounds with a hit; in the whole collection about 19% have one here.
DT40 TDP1 no CPT = qHTS for Inhibitors of human tyrosyl-DNA phosphodiesterase 1 (TDP1): qHTS in cells in absence of CPT; DT40 Tdp1-/- hTDP1 cells, no CPT, ATP luminescence, 48 h; Potency, µM (doses to about 46.2 µM), hits mostly inhibitors; actives 15% (n = 420,000); further: nearly all actives have a fitted effect of over 55% in size
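Chicken DT40 Tdp1-/- cells complemented with human TDP1, screened without camptothecin (DMSO vehicle only), 400 cells/well. Compounds pin-transferred, cells incubated at 37 °C for at least 48 hr. Growth read as ATP-dependent luminescence (CellTiter-Glo, 30 min at RT).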
SW480 rereplic = inducers of DNA re-replication in SW480 colon cancer cells. SW480 DNA re-replication, Hoechst DNA content imaging, 48 h. Potency, µM (doses to about 46.1 µM), hits mostly activators. actives 1.8% (n = 340,000). AID 624297; further: nearly all actives have a fitted effect of over 55% in size
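Image-based read-out: total Hoechst fluorescence of nuclei (405 nm excitation, 500-530 nm emission), with hits raising the fraction of high-intensity nuclei. SW480 colon cells incubated 48 hr with compounds at 37 C.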
TDP1 cell CPT = DT40-hTDP1 cell growth loss with CPT; chicken DT40 Tdp1-/-;hTDP1 cells + 20 nM CPT, ATP luminescence, 48 h; Potency, µM (titrated, usually from 46.2 µM), most hits filed as inhibitors; actives 12% (n = 420,000); AID 686979; further: nearly all actives have a fitted effect of over 55% in size
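Chicken DT40 Tdp1-/- cells stably complemented with human TDP1 were seeded at 400 cells/well in medium containing 20 nM camptothecin, exposed to pin-transferred compounds, and grown at 37 °C for at least 48 hr. Viability was read as ATP luminescence.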
MCF10A rereplic = inducers of DNA re-replication in MCF 10A breast cells. MCF 10A DNA re-replication, Hoechst nuclear intensity, 48 h. AID 624296. Potency, µM (titrated, usually from 46.1 µM), most hits filed as activators. actives 2.9% (n = 350,000); further: nearly all actives have a fitted effect of over 50% in size
Chronic BCR inh = blocks chronic active B-cell receptor signaling | ABC-DLBCL IkBa-CBG/CBR reporter, luminescence ratio, 4 h | AID 493014 | actives 0.05% (n = 340,000) | Potency, µM (titrated, usually from 46.1 µM), hits mostly inhibitors; active means well fitted inhibition curve with a large enough effect in the signal ratio, with a control signal flat, not every such curve was filed as active; inconclusive means small, poorly fitted or top-dose-only effect, or effect the other way, or a change in a side signal; the % refers to the signal ratio
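Compounds up to 46 uM were incubated four hours with TMD8 cells whose green CBG68 luciferase is fused to IkappaBalpha; red CBR luminescence normalised the signal, and concentration-effect curves were fitted to fusion, red and ratio data.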
IL1B secr inh = inflammasome signaling inhibition, IL-1 beta readout. AID 743279. THP-1 LPS/ATP IL-1B secretion, AlphaLISA, 16 h; hits give low values. activity change, % at 57.5 µM. actives 4.7% (n = 360,000); in the data active means activity change below about -50%; inconclusive means mostly about -30% to -49%
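THP-1 cells pretreated 1 hr with compounds (up to 57.5 uM final), then stimulated with LPS (250 ng/mL final) plus ATP (1.25 mM final); secreted IL-1B measured by AlphaLISA after 16 hr, decreased signal indicating inhibition.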
Large screens that a line does not name were inactive. Unless noted, the call rests on the fitted dose curve; in most records, active means well fitted curve in the direction sought with a large enough effect; inconclusive means small, poorly fitted or top-dose-only effect, or another doubt; inactive means no such curve, though single readings can be large; an effect the other way counts as inactive or inconclusive.

NS(=O)(=O)c1ccc(Nc2nc(-c3ccc(O)cc3O)cs2)cc1	IL1B secr inh -57
Oc1cc2c(cc1C(c1ccc(Cl)c(Cl)c1)N1CCCC1)OCO2 (stereo not drawn)	DT40 TDP1 no CPT 23.1µM, SW480 rereplic inconclusive, TDP1 cell CPT inconclusive, MCF10A rereplic inconclusive, IL1B secr inh -99.0
CC(=O)c1ccc(Sc2ccccn2)c([N+](=O)[O-])c1	Chronic BCR inh inconclusive
Cn1c(=O)n(C)c2cc(NS(=O)(=O)c3ccc4c(c3)CCCC4)ccc21	DT40 TDP1 no CPT inconclusive, TDP1 cell CPT 17.8µM, MCF10A rereplic 23.1µM, Chronic BCR inh inconclusive
CCCCn1c(=O)[nH]c(=O)c2c1nc(-c1cc(Br)ccc1OC)n2C	DT40 TDP1 no CPT inconclusive
Cn1ncc(Cl)c1C(=O)N1CCC(Cc2ccccc2)CC1	IL1B secr inh inconclusive
COc1ccc(C(=O)N/C(=C\c2cccc([N+](=O)[O-])c2)C(=O)Nc2cccc(C(=O)O)c2)cc1	Chronic BCR inh inconclusive
C=C1NN(C(C)C(=O)O)C(=O)N1c1ccc(OCc2ccccc2)cc1 (stereo not drawn)	none (no result: SW480 rereplic, MCF10A rereplic, Chronic BCR inh, IL1B secr inh)
Cc1ccccc1NC(=O)c1sc2nc(N3CCOCC3)c3c(c2c1N)CC(C)(C)OC3	DT40 TDP1 no CPT inconclusive (no result: SW480 rereplic, MCF10A rereplic, Chronic BCR inh, IL1B secr inh)
COC(=O)CN1C(=O)[C@H]2[C@@H](/C=C/c3ccccc3)N3C(=O)CN(Cc4ccc(-c5ccccc5)cc4)C(=O)[C@@]3(C)[C@H]2C1=O	DT40 TDP1 no CPT inconclusive, TDP1 cell CPT 26µM
Cc1cc(F)ccc1S(=O)(=O)N1CCCOC1CNC(=O)C(=O)NCc1ccncc1 (stereo not drawn)	none
C=C1C(=O)O[C@H]2C[C@]3(C)C([C@@H](OC(=O)/C(C)=C/C)[C@H]12)[C@](C)(O)CC[C@H]3O (stereo partly drawn)	DT40 TDP1 no CPT 8.2µM, TDP1 cell CPT 15µM, Chronic BCR inh inconclusive, IL1B secr inh -58
CNc1snc(C)c1C(=O)OCC(=O)NCc1ccccc1OC	DT40 TDP1 no CPT inconclusive, TDP1 cell CPT inconclusive
Cc1c(C(=O)N(C)Cc2cccc3ncccc23)cnn1-c1nccc(-c2ccccc2F)n1	none (no result: SW480 rereplic, MCF10A rereplic, Chronic BCR inh, IL1B secr inh)
COC(=O)c1ccc(NC(=O)c2cc(-c3ccccn3)nc3ccccc23)cc1	none
CN(CCOc1ccccc1)C(=O)C1CCC(=O)N(CCc2ccc(Cl)cc2)C1 (stereo not drawn)	DT40 TDP1 no CPT inconclusive, TDP1 cell CPT inconclusive, Chronic BCR inh inconclusive
Cc1sc2nc(COC(=O)c3ccc(N4CCCC(C)C4)c([N+](=O)[O-])c3)[nH]c(=O)c2c1C (stereo not drawn)	DT40 TDP1 no CPT 16µM, TDP1 cell CPT inconclusive, MCF10A rereplic inconclusive
CCN1CCN(C(=O)c2ccc3c(Cl)c4c(nc3c2)CCCC4)CC1	DT40 TDP1 no CPT inconclusive, SW480 rereplic inconclusive, TDP1 cell CPT inconclusive, MCF10A rereplic inconclusive, Chronic BCR inh inconclusive, IL1B secr inh -78
COc1cc(OC)c2c(C)cc(=O)oc2c1C(CCN1CCOCC1)c1ccc2c(c1)OCO2 (stereo not drawn)	DT40 TDP1 no CPT 21µM, TDP1 cell CPT 18µM
Cc1ncc(CO)c2c1Oc1nc(-c3ccc(F)cc3)nc(SCC(=O)N3CCCCC3)c1C2	DT40 TDP1 no CPT 9.2µM, TDP1 cell CPT 16µM (no result: SW480 rereplic, MCF10A rereplic, Chronic BCR inh, IL1B secr inh)
CCC(=O)N[C@@H]1c2ccccc2C2(CCN(Cc3cnc(N(C)C)s3)CC2)[C@H]1OC	none (no result: SW480 rereplic, MCF10A rereplic, Chronic BCR inh, IL1B secr inh)
Cc1cc(C)cc(C(=O)C[n+]2cccc(Br)c2)c1	none (no result: SW480 rereplic, MCF10A rereplic, Chronic BCR inh, IL1B secr inh)
C=CCNc1oc(/C=C/c2ccccc2)nc1C#N	SW480 rereplic 21µM, MCF10A rereplic 8.2µM, Chronic BCR inh inconclusive
COc1ccc(C(=O)N/N=C/c2cn[nH]c2-c2ccc(OC)cc2OC)cc1	DT40 TDP1 no CPT inconclusive, TDP1 cell CPT inconclusive
C=CCN(C)CC/C=C1\c2ccccc2CSc2ccccc21	DT40 TDP1 no CPT inconclusive, TDP1 cell CPT inconclusive
COC(=O)CN(c1cc(Cl)ccc1OC)S(=O)(=O)c1ccc(C)cc1	DT40 TDP1 no CPT 18µM, SW480 rereplic inconclusive, TDP1 cell CPT inconclusive, MCF10A rereplic inconclusive, Chronic BCR inh inconclusive
COc1ccc(C2c3[nH]c4ccccc4c3CC3C(=O)N(CCc4ccc(OC)c(OC)c4)CC(=O)N32)cc1 (stereo not drawn)	none (no result: SW480 rereplic, MCF10A rereplic, Chronic BCR inh, IL1B secr inh)
COc1ccccc1OCCn1cc(C(=O)c2ccco2)c2ccccc21	DT40 TDP1 no CPT 18µM, TDP1 cell CPT inconclusive, Chronic BCR inh inconclusive
NS(=O)(=O)c1ccc(Nc2nc(-c3cccnc3)cs2)cc1	DT40 TDP1 no CPT inconclusive, SW480 rereplic inconclusive, MCF10A rereplic inconclusive
CCN1C(=O)[C@@H]2Cc3c([nH]c4ccccc34)C(c3ccc(OC)cc3)N2C1=S (stereo partly drawn)	DT40 TDP1 no CPT 14.6µM, SW480 rereplic inconclusive, TDP1 cell CPT inconclusive, MCF10A rereplic 20.6µM, Chronic BCR inh inconclusive

High-throughput results from PubChem BioAssay.
